Experimental data published in PubChem BioAssay.
The source made the active and inactive calls.

Assays:
Albumin (Bos taurus) = Albumin (Bos taurus) (UniProt P02769); test: compounds binding labelled BSA control protein – biochemical, small-molecule microarray, Alexa647 label, 635/667 nm fluorescence, artefact control for SMM control protein annotation, profiling panel (AID 1118); conditions: BSA-A647 binding, fluorescence 635 nm, higher = more signal;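 also: score merges 667 nm emission intensity and signal-to-noise per printed compound spot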
[1] = probe aXIP binding to arrayed compounds – biochemical, NeuroSMM set, 635/667 nm fluorescence, primary screen (AID 1119); conditions: small-molecule microarray, higher = more signal, called active from +8 up or from −8 down;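 also: probe is the protein aXip251-270 applied at 1 µg/mL to compound-printed slides; binding of probe to printed compounds measured as 667 nm fluorescence plus signal to noise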
[2] = probe aNOTCH3 binding on compound microarray – biochemical, small-molecule microarray, 635/667 nm fluorescence, primary screen (AID 1120); conditions: higher = more signal;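 also: probe is a biotin-tagged antibody raised against NOTCH3 rather than NOTCH3 protein; score merges spot fluorescence near 667 nm with spot signal to noise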
[3] = probe aNOTCH2 binding on compound microarray – biochemical, small-molecule microarray, 635/667 nm fluorescence, primary screen (AID 1121); conditions: higher = more signal;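 also: score merges feature fluorescence read at 667 nm with its signal to noise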
[4] = biological target: Carbonic anhydrase 2 (Homo sapiens) (UniProt P00918); test: compounds binding carbonic anhydrase 2 – biochemical, small-molecule microarray, Alexa647-labelled CAII, profiling panel (AID 1122); conditions: CAII-A647 binding fluorescence, higher = more signal
[5] = COS7 lysate on small-molecule microarray, probe aHis, 635 nm (AID 1123); conditions: COS7 cell lysate, fluorescence, higher = more signal;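 also: z-score combines 667nm fluorescence intensity with signal-to-noise per printed compound spot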
[6] = probe aLAP1 signal on lysate-treated microarray – cell lysate, small-molecule microarray, COS7 lysate, primary screen (AID 1124); conditions: probe aLAP1, fluorescence, higher = more signal;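 also: lysate comes from COS7 cells expressing LAP1 and is applied at 0.3 µg/mL; score merges spot fluorescence near 667 nm with signal-to-noise over triplicate slides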
Sam68 (KHDRBS1) = test: compounds binding KHDRBS1 protein – biochemical, small-molecule microarray, 635 nm fluorescence, primary screen (AID 1125); conditions: higher = more signal;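 also: score merges 667 nm channel intensity with signal to noise over triplicate slides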
[7] = system: Chordin-like protein 2 (CHRDL2); test: compounds binding chordin-like 2 – biochemical, small-molecule microarray, 635 nm fluorescence, primary screen (AID 1126); conditions: fluorescence 635 nm, higher = more signal;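 also: printed compound slides probed with Chrdl2 protein at 4 µg/mL for 1 h at 4 C; score merges 667 nm emission intensity with signal to noise over three replicate slides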
[8] = biological target: Concanavalin-A (Canavalia ensiformis) (UniProt P02866); test: compounds binding concanavalin A lectin – biochemical, small-molecule microarray, Alexa647 label, 635 nm, artefact control for SMM control protein annotation, primary screen (AID 1127); conditions: ConA-A647 binding fluorescence, higher = more signal;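 also: z combines 667 nm emission intensity with signal-to-noise across three replicate slides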
[9] = compounds binding Alexa647 anti-His antibody – biochemical, small-molecule microarray, 635 nm fluorescence, artefact control for SMM control protein annotation, primary screen (AID 1128); conditions: higher = more signal;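 also: score merges feature fluorescence with signal-to-noise for each printed compound spot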
[10] = system: Human papillomavirus type 1a E7 protein (residues 1-88); test: HPV1a E7 small-molecule binders, primary screen, biochemical, small-molecule microarray, residues 1-88, 635 nm (AID 1129); conditions: small-molecule microarray binding, fluorescence 635 nm; higher = more signal
[11] = biological target: Focal adhesion kinase 1 (Homo sapiens) (UniProt Q05397); test: PTK2 protein binding on printed compound slides – biochemical, small-molecule microarray, 635/667 nm fluorescence, BSA, DTT, primary screen (AID 1130); conditions: 635 nm fluorescence, higher = more signal;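 also: composite of spot emission at 667 nm and signal to noise over triplicate slides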
[12] = system: Fibrinogen (Alexa647-labelled); test: Alexa647-fibrinogen binding to printed small molecules – biochemical, small-molecule microarray, 635/667 nm fluorescence, artefact control for SMM control-protein annotation, profiling panel (AID 1131); conditions: fibrinogen-A647 binding fluorescence, higher = more signal;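 also: z-score merges 667 nm fluorescence with per-spot signal-to-noise over triplicate slides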
[13] = biological target: Follistatin (Homo sapiens) (UniProt P19883); test: FST protein binding to printed compounds – biochemical, small-molecule microarray, 635/667 nm fluorescence, primary screen (AID 1132); conditions: 635 nm fluorescence, higher = more signal
[14] = biological target: Fibroblast growth factor 2 (Homo sapiens) (UniProt P09038); test: basic fibroblast growth factor binding to printed compounds – biochemical, small-molecule microarray, 635/667 nm fluorescence, primary screen (AID 1133); conditions: FGF2, fluorescence 635/667, higher = more signal
[15] = JC-1 mitochondrial potential readout, lung cancer cells – cell-based, A549, JC-1 fluorescence, basal, 24 h, 100 nL, profiling panel (AID 1138); conditions: higher = more signal;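 also: A549 lung adenocarcinoma cells under basal conditions with no added stimulus; test concentration not given here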
Lefty1 = Lefty1 protein binding to printed compounds – biochemical, small-molecule microarray, 635/667 nm fluorescence, primary screen (AID 1139); conditions: fluorescence 635/667, higher = more signal
[16] = system: wheat germ agglutinin (Triticum aestivum), Alexa647-labelled; test: Alexa647-WGA lectin binding to printed small molecules – biochemical, small-molecule microarray, 635/667 nm fluorescence, artefact control for SMM control-protein annotation, profiling panel (AID 1140); conditions: WGA-A647 binding, 635 nm fluorescence, higher = more signal;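 also: score merges 667 nm feature emission with signal to noise over triplicate slides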
[17] = biological target: Luciferin 4-monooxygenase (Photinus pyralis) (UniProt P08659); test: inhibition of purified Photinus pyralis luciferase – biochemical, luminescence, purified enzyme, 2006 set, primary screen (AID 1141); conditions: purified firefly luciferase, SteadyGlo luminescence, 30 min; higher = more signal, called active from +8 up or from −8 down;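 also: cell-free assay with purified firefly luciferase at 100 ng per well in PBS; test concentration not given here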
Chain of Luciferin 4-monooxygenase (Photinus pyralis) (P08659 whole entry, looked up): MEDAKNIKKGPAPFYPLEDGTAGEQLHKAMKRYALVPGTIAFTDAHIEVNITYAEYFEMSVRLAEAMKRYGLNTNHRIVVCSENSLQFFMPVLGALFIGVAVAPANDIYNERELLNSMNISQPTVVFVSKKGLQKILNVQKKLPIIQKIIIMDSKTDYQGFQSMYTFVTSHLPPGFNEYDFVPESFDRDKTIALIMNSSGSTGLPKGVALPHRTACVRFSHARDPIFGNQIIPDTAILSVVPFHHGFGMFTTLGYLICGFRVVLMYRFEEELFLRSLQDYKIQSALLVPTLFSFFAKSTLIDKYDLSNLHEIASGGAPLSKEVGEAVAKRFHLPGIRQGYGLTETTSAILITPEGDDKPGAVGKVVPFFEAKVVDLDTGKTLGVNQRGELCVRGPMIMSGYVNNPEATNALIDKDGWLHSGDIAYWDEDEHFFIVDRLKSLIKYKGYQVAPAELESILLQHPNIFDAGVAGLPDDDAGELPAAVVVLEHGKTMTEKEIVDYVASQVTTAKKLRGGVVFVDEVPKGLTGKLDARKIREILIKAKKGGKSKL

Chain of Focal adhesion kinase 1 (Homo sapiens) (Q05397 whole entry, looked up): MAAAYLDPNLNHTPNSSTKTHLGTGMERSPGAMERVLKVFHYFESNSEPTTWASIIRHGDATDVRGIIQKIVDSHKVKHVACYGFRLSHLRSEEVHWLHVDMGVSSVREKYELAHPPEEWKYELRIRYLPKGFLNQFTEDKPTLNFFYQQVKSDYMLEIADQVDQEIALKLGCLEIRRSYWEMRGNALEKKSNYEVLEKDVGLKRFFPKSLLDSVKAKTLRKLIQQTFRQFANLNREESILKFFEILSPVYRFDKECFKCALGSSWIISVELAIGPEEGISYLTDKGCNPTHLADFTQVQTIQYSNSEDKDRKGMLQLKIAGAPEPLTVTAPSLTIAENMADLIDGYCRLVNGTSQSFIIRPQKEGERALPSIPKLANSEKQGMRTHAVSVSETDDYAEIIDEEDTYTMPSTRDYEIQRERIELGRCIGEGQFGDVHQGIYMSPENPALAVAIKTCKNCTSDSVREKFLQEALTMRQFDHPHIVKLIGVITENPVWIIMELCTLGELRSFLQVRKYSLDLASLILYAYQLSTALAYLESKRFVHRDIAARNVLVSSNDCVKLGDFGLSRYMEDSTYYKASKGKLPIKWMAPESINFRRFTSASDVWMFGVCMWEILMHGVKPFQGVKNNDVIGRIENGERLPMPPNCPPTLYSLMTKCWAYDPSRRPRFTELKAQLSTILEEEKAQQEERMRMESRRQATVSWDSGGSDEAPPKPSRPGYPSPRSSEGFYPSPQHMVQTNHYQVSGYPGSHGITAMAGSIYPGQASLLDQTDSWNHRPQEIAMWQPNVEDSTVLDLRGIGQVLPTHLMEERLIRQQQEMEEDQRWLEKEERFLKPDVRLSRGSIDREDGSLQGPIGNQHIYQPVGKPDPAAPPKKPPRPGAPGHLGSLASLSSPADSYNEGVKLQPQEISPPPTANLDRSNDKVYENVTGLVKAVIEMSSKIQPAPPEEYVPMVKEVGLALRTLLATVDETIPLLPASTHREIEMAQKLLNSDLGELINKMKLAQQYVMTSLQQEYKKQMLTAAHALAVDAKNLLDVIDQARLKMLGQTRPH
Chain of Follistatin (Homo sapiens) (P19883 whole entry, looked up): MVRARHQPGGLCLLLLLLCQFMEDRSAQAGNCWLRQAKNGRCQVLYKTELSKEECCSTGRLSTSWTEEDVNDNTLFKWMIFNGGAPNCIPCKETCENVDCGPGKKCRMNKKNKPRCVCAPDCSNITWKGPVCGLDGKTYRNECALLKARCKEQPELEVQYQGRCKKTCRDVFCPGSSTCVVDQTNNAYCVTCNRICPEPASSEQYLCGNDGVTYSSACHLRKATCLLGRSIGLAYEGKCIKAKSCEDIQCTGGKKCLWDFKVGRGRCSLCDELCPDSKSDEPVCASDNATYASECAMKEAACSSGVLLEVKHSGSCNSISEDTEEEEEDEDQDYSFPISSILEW
Chain of Fibroblast growth factor 2 (Homo sapiens) (P09038 whole entry, looked up): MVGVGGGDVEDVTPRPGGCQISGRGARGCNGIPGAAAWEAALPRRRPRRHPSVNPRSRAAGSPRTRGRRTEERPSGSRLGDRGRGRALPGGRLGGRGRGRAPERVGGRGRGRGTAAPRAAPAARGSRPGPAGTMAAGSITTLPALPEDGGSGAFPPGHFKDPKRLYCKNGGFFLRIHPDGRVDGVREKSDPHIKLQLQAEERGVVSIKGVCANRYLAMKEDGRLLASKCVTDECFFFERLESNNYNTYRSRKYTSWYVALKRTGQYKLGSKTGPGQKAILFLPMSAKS
Chain of Concanavalin-A (Canavalia ensiformis) (P02866 whole entry, looked up): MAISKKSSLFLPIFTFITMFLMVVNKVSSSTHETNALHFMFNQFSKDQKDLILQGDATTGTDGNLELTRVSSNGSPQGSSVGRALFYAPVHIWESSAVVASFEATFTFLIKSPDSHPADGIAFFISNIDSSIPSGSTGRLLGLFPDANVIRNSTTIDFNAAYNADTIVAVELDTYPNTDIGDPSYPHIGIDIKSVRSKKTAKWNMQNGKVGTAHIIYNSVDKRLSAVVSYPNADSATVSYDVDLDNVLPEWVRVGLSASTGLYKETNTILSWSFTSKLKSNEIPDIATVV
Chain of Albumin (Bos taurus) (P02769 whole entry, looked up): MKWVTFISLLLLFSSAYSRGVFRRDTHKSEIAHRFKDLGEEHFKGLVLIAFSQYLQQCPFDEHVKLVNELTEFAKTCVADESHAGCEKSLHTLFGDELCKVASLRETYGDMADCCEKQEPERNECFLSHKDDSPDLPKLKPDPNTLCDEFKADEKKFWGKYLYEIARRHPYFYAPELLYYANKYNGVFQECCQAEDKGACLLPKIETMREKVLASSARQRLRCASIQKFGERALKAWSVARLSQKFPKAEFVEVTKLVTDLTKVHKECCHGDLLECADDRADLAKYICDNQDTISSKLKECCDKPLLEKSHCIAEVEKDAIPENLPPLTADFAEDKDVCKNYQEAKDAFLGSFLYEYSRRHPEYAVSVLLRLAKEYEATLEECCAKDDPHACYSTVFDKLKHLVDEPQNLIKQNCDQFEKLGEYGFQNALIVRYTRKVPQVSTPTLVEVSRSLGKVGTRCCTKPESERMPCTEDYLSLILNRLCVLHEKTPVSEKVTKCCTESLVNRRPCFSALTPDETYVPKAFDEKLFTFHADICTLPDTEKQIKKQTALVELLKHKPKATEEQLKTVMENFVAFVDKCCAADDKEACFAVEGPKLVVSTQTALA

SMILES	composite z-score (Albumin (Bos taurus))	composite Z-score [1]	composite z-score [2]	composite z-score [3]	composite z-score [4]	composite z-score [5]	composite z-score [6]	composite z-score (Sam68 (KHDRBS1))	composite z-score [7]	composite z-score [8]	composite z-score [9]	composite z-score [10]	composite z-score [11]	composite z-score [12]	composite z-score [13]	composite z-score [14]	z-score [15]	composite z-score (Lefty1)	composite z-score [16]	z-score [17]
COC(=O)Cn1c(C(=O)N2CCCC2)cc2c1C[C@H]1CN(C(=O)c3ccccc3)[C@@](Cc3ccc(OC)cc3)(C(=O)OC)[C@@H]21	0.92	1.09 (inactive)	0.707	0.375	0.587	2.68	-0.268	0.931	0.207	0.73	1.9	1.24	1.67	0.972	0.43	-0.612	1.31	-0.544	1.18	1.78 (inactive)
COc1ccc([Si](C)(C)[C@H]2[C@H](CC(=O)N3Cc4ccccc4C[C@H]3CO)O[C@@]3(C(=O)N(Cc4cccc(N5CCOC5=O)c4)c4ccccc43)[C@@H]2C)cc1	-0.89	0.55 (inactive)	-0.0077	-0.104	0.574	0.784	0.0161	0.847	1.45	0.791	1.42	0.533	0.432	-0.235	1.31	1.32	2	1.24	0.188	-0.86 (inactive)
COCCOC(=O)N1C(=O)[C@@]2(c3ccccc31)[C@H](C(=O)N1CCc3cc(OC)c(OC)cc3C1)[C@H]1C(=O)O[C@H](c3ccccc3)[C@H](c3ccccc3)N1[C@@H]2c1ccccc1OCCO	0.484	0.497 (inactive)	0.0556	-0.0607	0.441	1.24	0.0221	1.3	0.107	1.17	1.86	1.18	0.989	0.938	1.13	0.349	0.679	0.762	1.02	-1.69 (inactive)
C[C@@H]1CC[C@H]2C(=O)N3[C@@H](CC[C@@H](C)[C@@H]3c3cccc(N4CCOCC4)c3)C(=O)N2[C@H]1c1cccc(Br)c1	0.718	0.307 (inactive)	-0.0259	-0.0956	0.459	0.425	0.336	1.16	0.932	0.92	1.52	1.04	-0.0269	0.783	1.12	0.555	2.96	1.15	1.04	-1.13 (inactive)
Cc1ccc(S(=O)(=O)N2[C@@H](c3ccccc3)C(C(=O)O)=CC[C@H]2c2ccccc2)cc1	0.508	1.47 (inactive)	-0.0647	-0.0771	0.837	2.33	0.498	0.702	-0.439	0.0991	-0.247	0.699	0.431	0.175	-0.12	-0.158	-1.38	0.0236	0.33	0.838 (inactive)
CCOC(=O)C1=CCC(c2cccc3ccccc23)N(S(=O)(=O)c2ccc(C)cc2)C1 (stereo not given)	0.816	0.494 (inactive)	0.056	-0.0731	0.401	1.41	0.117	1.12	0.341	1.08	0.206	1.17	1.02	0.928	0.825	-0.509	2.43	0.052	0.697	1.72 (inactive)
O=C1O[C@H](c2ccccc2)[C@H](c2ccccc2)N2[C@H]1[C@@H](C(=O)NC[C@H](O)c1ccccc1)[C@]1(C(=O)Nc3ccc(C#CC4=CCCCC4)cc31)[C@H]2c1ccc(OCCO)cc1	0.534	0.318 (inactive)	0.141	-0.0741	0.522	0.864	0.402	1.31	0.424	1.11	0.879	1.19	0.73	0.874	1.2	0.527	-1.76	1.26	0.944	-1.4 (inactive)
CO[C@@H]1COC(=O)CC=C[C@H](C)COC(=O)[C@H](Cc2ccccc2)NC(=O)CC=C[C@H]1C	-2.04	0.772 (inactive)	-0.162	-0.167	-0.155	-0.596	0.0055	0.294	1.53	-0.651	0.236	-1.13	-0.389	-0.811	0.997	1.38	1.5	1.54	-1.61	-0.964 (inactive)
NC(=O)NCC#Cc1ccc2c(c1)[C@]1(C(=O)N2)[C@H](C(N)=O)[C@H]2C(=O)O[C@H](c3ccccc3)[C@H](c3ccccc3)N2[C@@H]1c1ccccc1OCCO	0.284	0.0219 (inactive)	0.121	-0.0762	0.175	0.841	0.519	0.978	0.543	0.936	-0.22	1.01	-0.0788	0.543	1.23	0.66	-0.525	0.472	0.174	0.171 (inactive)
COCCCNC(=O)[C@@H]1c2ccccc2C(=O)N(CC23CC4CC(CC(C4)C2)C3)[C@H]1c1ccc(CO)cc1	-0.507	0.309 (inactive)	0.28	-0.0232	0.449	1.34	0.334	1.27	-0.0949	-0.171	-0.348	0.816	0.412	-0.434	1.39	0.875	-0.648	0.19	0.728	0.438 (inactive)
O=C1OCC=C[C@H]2OC34C=CCN(Cc5ccccc5)C(=O)[C@H]3N(CCCCCO)C(=O)[C@@H]4[C@@H]12 (stereo not given in full)	-0.711	1.78 (inactive)	-0.231	-0.207	0.605	0.096	-0.493	-0.673	-0.99	-1.11	-0.171	-0.614	0.0672	-0.736	-1.14	-1.24	0.0704	-1.09	-1.29	-0.423 (inactive)
CC(=O)NCCCC[C@@H]1NC(=O)[C@H]2C[C@@H](C(=O)NCCCCCCN(C)C)[C@@H](c3ccc(O)cc3)N2C1=O	-0.546	1.44 (inactive)	0.029	-0.0626	0.365	2.16	-0.1	1.31	1.09	1.18	3.14	1.25	0.554	0.793	1.34	0.903	-1.26	1.55	1.29	0.0866 (inactive)
CO[C@H]1COC(=O)[C@H](C)NC(=O)CC=C[C@@H](C)[C@H](NS(=O)(=O)c2ccc(C)cc2)COC(=O)CC=C[C@@H]1C	-0.524	0.0426 (inactive)	-0.152	-0.146	0.651	-0.616	-0.177	-1.03	1.41	-0.206	-0.0701	-0.64	-0.522	-1.3	1.28	0.708	0.507	1.35	-0.955	-0.217 (inactive)
CO[C@@H]1COC(=O)[C@H](COCc2ccccc2)NC(=O)CC=C[C@@H](C)[C@H](OC)COC(=O)[C@H](COCc2ccccc2)NC(=O)CC=C[C@H]1C	-0.711	-0.14 (inactive)	-0.0063	-0.112	-0.319	0.107	-0.225	-0.136	1.1	-0.582	-0.156	-0.47	-0.0624	-0.201	0.59	0.622	0.952	0.886	-0.915	-0.901 (inactive)
CC(c1ccccc1)C(O)C1C=CC2C(=O)N(C)C(=O)C2N1N(c1ccccc1)c1ccccc1 (stereo not given)	0.867	0.543 (inactive)	0.207	0.0605	0.507	1.57	0.19	0.431	-0.852	-0.597	0.69	0.919	0.467	0.948	-0.19	-0.377	0.755	-0.617	1.18	-0.273 (inactive)
O=C1O[C@H](c2ccccc2)[C@H](c2ccccc2)N2[C@H]1[C@@H](C(=O)Nc1nc3ccccc3s1)[C@]1(C(=O)Nc3ccc(C#CC4=CCCCC4)cc31)[C@H]2c1ccccc1OCCO	0.581	0.329 (inactive)	0.0452	-0.14	0.23	0.834	-0.189	1.3	0.497	1	0.485	1.15	0.66	0.797	0.968	1.2	-2.27	0.966	-0.17	-1.01 (inactive)
Cc1ccc(S[C@]2(C(=O)NCCCN(C)C)CC(=O)N(Cc3ccccc3)[C@@H]2c2ccc(CO)cc2I)cc1	0.717	0.35 (inactive)	0.0762	-0.0771	0.688	2	0.755	-0.381	-0.855	0.362	0.412	-0.0835	0.152	0.233	-0.143	-1.33	3.68	-0.892	0.876	-0.0307 (inactive)
